# Experimental data as given in the OligoGym collection.
# Molecular target: BRD2
# Experiment: pooled miR-30 sensor sort-seq; sequence = guide strand
# Details: shRNA
# Note: reference of the scale not given here.
row,Sequence,sensor-assay potency score (higher = more potent)
1,TATAATTTTGTGATAATCCGGT,0.775
2,TTTCTCATTCGCTTTCTTGGGG,0.425
3,TAAAATCTTGCATACACTCTGA,-0.097

# Molecular target: BRMS1L
# Experiment: as above
# Details: shRNA
row,Sequence,sensor-assay potency score (higher = more potent)
1,TTCAGATCTAGCACTGTGCAGA,-0.0416
2,TGGACCTGAAACAACAACTGGC,-0.0627
3,TTCAAGAATATCAAGATCTTGT,0.566
4,TTCTTCTTCTTTCACAGTCTTC,-0.927
5,TTCTGAGCTATCTCCATCCTCG,-0.213
6,TTTGGTAACACTAATAAGGTAA,-0.0586
7,TAACATATCAATGAGATCTATT,-0.518
8,TTCTTTATAAAGTTGATCTTTG,-0.111
9,TTGTAGTTTTGCATCCACCTGA,0.526
10,TTCACAGTCTTCATCATCCATT,-0.228
11,TATAGCAACAGCTTTTCGCTCT,0.681
12,TTCTTTACAGATTCTAAGCAGA,-0.334

# Molecular target: BRP44L
# Experiment: as above
# Details: shRNA
row,Sequence,sensor-assay potency score (higher = more potent)
1,TTAATTGCATATTTTGAGCTAC,-0.357
2,TTCGGACATAGTCCGCCGCTTT,-1.36
3,TCGTGTTTGATAAGCCGCCCTC,-0.468
4,TTTTGAGCTACTCTTTATGGAA,-0.685
5,TAACATTTTTAAACAGTGGGGA,0.282
6,TCAAAGAATAGCAACAGAGGGC,-0.477
7,TACCTTGTAGGCAAATCTCATG,-1.15
8,TAGTCCCGGAAATCCTTGCTTC,-0.727
9,TTTGATAAGCCGCCCTCCCTGG,-0.467
10,ATGAATGTCAAAGAATAGCAAC,-1.23
11,TTTTTCATTAAGTAAATTCTAA,-0.748
12,TTGCTTCGGACATAGTCCGCCG,-0.944

# Molecular target: BST2
# Experiment: as above
# Details: shRNA
row,Sequence,sensor-assay potency score (higher = more potent)
1,TGGTTTTCTCTTCTCAGTCGCT,-0.752
2,TTCTCTTCTCAGTCGCTCCACC,-0.48
3,ATGTAGTGATCTCTCCCTCAAG,-1.69
4,TCAGTCGCTCCACCTCTGCAGA,-1.23
5,TTTCTCTTCTCAGTCGCTCCAC,0.121
6,TACTTCTTGTCCGCGATTCTCA,-0.543
7,ATTCTCACGCTTAAGACCTGGT,-0.0201
8,TACAGCGCTTATCCCCGTCTTC,-1.34
9,TCAAGCTCCTCCACTTTCTTTT,-0.76
10,TGAAGCTTATGGTTTAATGTAG,-0.303
11,TCTCACGCTTAAGACCTGGTTT,-0.474
12,TTCTCAGTCGCTCCACCTCTGC,-1.51
13,ATTAGGGCCATCACAGTGTGGT,-0.491
